Bioassay records as filed in PubChem BioAssay.
The list is not random: actives were taken first. Their share in the collection is about 9.4%.
FLuc modulator: qHTS profiling assay for firefly luciferase inhibitor/activator using purifed enzyme and Km concentrations of substrates (counterscreen for miR-21 project). Luciferin 4-monooxygenase (Photinus pyralis), P08659. purified FLuc, Km substrates, luminescence inhibition. Potency, µM (titrated, usually from 57.5 µM), for inactives: at the highest dose activity change, negative = inhibition, usual class: inhibitors. 360,000 compounds, 6.9% hits. AID 588342, 2011;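 also: plate controls were vehicle for no effect and reference inhibitor for full effect; nearly all actives have a fitted effect of over 55% in size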
Target sequence (P08659 whole entry, looked up): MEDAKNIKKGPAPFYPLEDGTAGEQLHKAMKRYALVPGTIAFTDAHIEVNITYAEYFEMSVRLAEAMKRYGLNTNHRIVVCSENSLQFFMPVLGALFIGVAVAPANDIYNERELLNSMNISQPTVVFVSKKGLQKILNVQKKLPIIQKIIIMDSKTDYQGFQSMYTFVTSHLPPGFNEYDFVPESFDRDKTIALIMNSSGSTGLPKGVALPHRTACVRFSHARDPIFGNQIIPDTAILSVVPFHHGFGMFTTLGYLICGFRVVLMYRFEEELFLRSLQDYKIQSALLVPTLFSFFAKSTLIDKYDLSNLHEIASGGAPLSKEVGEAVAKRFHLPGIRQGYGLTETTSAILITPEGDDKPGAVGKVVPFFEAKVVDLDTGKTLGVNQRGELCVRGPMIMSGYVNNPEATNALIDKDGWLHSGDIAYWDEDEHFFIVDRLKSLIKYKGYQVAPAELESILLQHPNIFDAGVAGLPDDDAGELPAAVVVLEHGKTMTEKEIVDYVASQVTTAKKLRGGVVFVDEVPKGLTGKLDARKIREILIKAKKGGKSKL
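Biochemical qHTS of compounds, final roughly 60 µM downward over six points, against 10 nM purified firefly luciferase using Km concentrations of substrates (10 uM D-luciferin, 10 uM ATP) in Tris acetate pH 7.5 buffer; luminescence output.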
NPC1 promoter act: qHTS Assay for NPC1 Promoter Activators. Huh7 NPC1 promoter luciferase reporter, 24 h. Potency, µM (highest dose often 9.22 µM), inactives show top-dose activation, usual class: activators. 320,000 compounds, 2.4% hits; also: % of control where 0% means no effect; nearly all actives have a fitted effect of over 60% in size
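Huh7 reporter cells (NPC1 promoter driving luciferase) are dosed with compound for 24 h at 37 °C, 5% CO2; luciferase detection reagent is then added and luminescence measured after 10 min at ambient temperature.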
Rab9 promoter act: qHTS Assay for Rab9 Promoter Activators; 320,000 compounds, 2.8% hits; Potency, µM (series often up to 9.22 µM), without a hit: top-dose activation, negative = inhibition, usual class: activators; Huh7 Rab9 promoter-luciferase reporter, luminescence, 24 h; also: % of control where 0% means no effect; nearly all actives have a fitted effect of over 60% in size
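Huh7 cells stably carrying Rab9 promoter–luciferase reporter, plated 1500 cells/well, compound added after 2 h and incubated 24 h at 37 °C; luciferase luminescence then read after 10 min with detection reagent.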
ELG1 genotoxic: qHTS screen for small molecules that induce genotoxicity in human embryonic kidney (HEK293T) cells expressing luciferase-tagged ELG1; HEK293T ELG1-luciferase reporter, luminescence, 16 h; Potency, µM (highest dose often 46 µM), for the others: at the highest dose activity change, positive = activation, usual class: activators; 330,000 compounds, 1.3% hits; also: % of control where 0% means no effect; nearly all actives have a fitted effect of over 60% in size
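16 hr compound incubation (37 °C, 5% CO2) of HEK293T cells carrying luciferase-tagged ELG1; luciferase then measured by ONE-Glo luminescence after 30 min at RT.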
SMN2 splice up: qHTS Assay for Enhancers of SMN2 Splice Variant Expression; Potency, µM (highest dose often 46.1 µM), for the others: at the highest dose activity change, positive = activation, most hits filed as activators; HEK293 SMN2-luciferase splicing reporter, luminescence, 30-36 h; 210,000 compounds, 2.8% hits; also: % of control where 0% means no effect; nearly all actives have a fitted effect of over 55% in size
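HEK293 cells carry an SMN2 minigene-luciferase reporter in which exon 7 inclusion puts luciferase in frame. Cells were seeded at 2000 cells/well, attached for 10-12 hours, then exposed to compounds for 30-36 hours at 37C before ONE-Glo luminescence.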
ELG1 repair inh: qHTS screen for small molecules that inhibit ELG1-dependent DNA repair in human embryonic kidney (HEK293T) cells expressing luciferase-tagged ELG1. HEK293T ELG1-luciferase reporter, luminescence, 16 h; DNA damage induced by 5-fluorouridine. Potency, µM (doses to about 46.1 µM), for the others: top-dose activity change, negative = inhibition, usual class: inhibitors. 330,000 compounds, 2.3% hits. AID 504467, 2011; also: % is scaled to controls: 0 for no effect and ±100 for the full control effect; nearly all actives have a fitted effect of over 55% in size
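Quantitative HTS, concentration-response format. 2,000 cells/well co-treated with 5-fluorouridine and compound, 16 hr in 5% CO2 at 37 °C; ONE-Glo luminescence read after 30 min.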
Active calls of the source: *; u = inconclusive; x = not tested or not shown; [ ] = another dose, or the depositor's remark. Calls follow the shape of the dose curve; as a rule, active = well fitted curve in the direction sought with a large enough effect; inconclusive = small, poorly fitted or top-dose-only effect, or another doubt; inactive = no such curve, though single readings can be large; an effect the other way counts as inactive or inconclusive. Potency is read from the fitted curve at half-maximal effect.

SMILES	FLuc modulator	NPC1 promoter act	Rab9 promoter act	ELG1 genotoxic	SMN2 splice up	ELG1 repair inh
Clc1ccccc1-c1nc(-c2cccnc2)no1	3µM*	x	x	x	11µM*	x
Cn1c(=O)c2c(nc(CN3CCN(Cc4ccccc4)CC3)n2Cc2ccccc2)n(C)c1=O	0%	0%	-1%	-2%	-5%	u
Cc1cc(NC(=O)c2ccccc2)n(-c2nc3ccccc3[nH]2)n1	0%	-9%	-4%	u	-13%	-9%
c1ccc(CNc2cncnc2)cc1	-1%	-2%	2%	2%	x	-4%
O=C(NC1CCC(O)CC1)c1ccc(-c2ccc(Cl)cc2)o1 (centres undefined)	11µM*	u	u	14%	x	u
Cc1nc2cc(N=NC3=C(O)CCCC3=O)ccc2s1	13µM*	10%	16%	u	u	u
O=C(Nc1ccc(Cl)cc1)Nc1ccc2c(c1)N1CCN=C1S2	8.5µM*	10%	11%	-6%	-25%	23µM*
CCOc1ccc(C(=O)Nc2ccc3oc(-c4cccc5ccccc45)nc3c2)cc1	-11%	x	x	x	-9%	x
CCn1cc(C(=O)NCC(OC)OC)c(=O)c2cc(S(=O)(=O)N3CCCC3)ccc21	1%	2%	-2%	-2%	x	-16%
Oc1ccc(C=Nc2cccc3ccccc23)c(O)c1	-1%	-2%	16%	-1%	x	-13%
CC1CCN(C(=O)c2ccc(NC3=C(Cl)C(=O)N(Cc4ccccc4)C3=O)cc2)CC1	-2%	0%	4%	0%	x	10µM*
Nc1c(C(=O)Nc2ccc3c(c2)OCCO3)nnn1Cc1ccccc1Cl	u	2.8µM*	2.2µM*	17%	x	u
Cc1ccc(CSc2nc3c([nH]c4ccccc43)c(=O)n2C)cc1	-1%	x	x	x	x	x
CCCOc1ccc(CNC(=O)c2[nH]c3cc(OC)ccc3c2Sc2ccccc2)cc1	6%	x	x	x	x	x
Cc1nc2ccc(NC(=O)COc3ccccc3F)cc2s1	u	26%	u	u	u	u
c1ccc(CSc2nc3ccccc3[nH]2)cc1	3.4µM*	0.79µM*	0.79µM*	u	x	u
COCCN(C(C)=O)c1nnc(-c2ccccn2)s1	-2%	17%	u	30%	u	u
COc1cc(CNC(=O)c2ccc3c(c2)c(C)c(C)n3Cc2cccc(C)c2)cc(OC)c1OC	-10%	x	x	x	x	x
CCOc1ccc2nc3sc(C(=O)N4CCN(C)CC4)c(N)c3cc2c1	11µM*	-3%	25%	u	17%	u
Cc1c(C)n(CCc2ccccc2)c2ncnc(NN)c12	-15%	-26%	-14%	-3%	x	u
CCOC(=O)c1c(C)nc2c(c1C)/C(=N/O)CC(C)(C)C2	-3%	1%	-4%	-7%	-24%	18µM*
COc1ncnc2c1oc1ccccc12	12µM*	-2%	-4%	u	x	u
CC(=O)SC1CC2=CC(=O)CC[C@]2(C)C2CC[C@@]3(C)[C@@H](CC[C@@]34CCC(=O)O4)C12 (some centres undefined)	x	x	x	x	-6%	x
COC(=O)COc1ccc(NC(=O)c2ccco2)cc1	24µM*	-1%	3%	3%	x	u
CCCOc1ccc(/C=N/NC(=O)CN2CCCCC2)cc1OCC	7%	3%	0%	-11%	x	0%
SMILES	FLuc modulator	NPC1 promoter act	Rab9 promoter act	ELG1 genotoxic	SMN2 splice up	ELG1 repair inh
Cc1c(C)n(CCc2ccccc2)c2ncnc(NCCCO)c12	11µM*	1.8µM*	1.6µM*	u	x	u
O=C(Nc1cccc(C(=O)N2CCN(c3ccc(Cl)cc3)CC2)c1)c1nsc2ccccc12	1.2µM*	x	x	x	x	x
COc1ccc(Cl)cc1NC(=O)CSC1=Nc2ccccc2C2=NC(CC(=O)NCc3ccc4c(c3)OCO4)C(=O)N12 (centres undefined)	-9%	x	x	x	-12%	x
CCOc1ccccc1-n1nnnc1SCC(=O)NC(=O)NCc1ccco1	4%	8%	-1%	-10%	2%	26µM*
Cc1nc2ccccc2nc1-c1ccc(N=[N+]([O-])c2ccc(-c3nc4ccccc4nc3C)cc2)cc1	x	x	x	x	2%[9.22 µM]	x
COCc1nc2oc3ccccc3c(=O)c2cc1C(=O)OC	15µM*	u	4.5µM*	u	x	u
COc1ccc(OC)c(CNC(=O)c2nn(-c3ccc(OC)c(Cl)c3)c(=O)c3c2c2ccccc2n3C)c1	1%	x	x	x	10%	x
Cc1ccc(SCc2nc(-c3cccnc3)no2)cc1	1%[2.3 µM]	11%	12%	1%	8%	13%
Cc1ccc(-n2nnnc2-c2nc3ccccc3s2)cc1	0%	-5%	0%	12%	-19%	u
BrC(Br)C(Br)Br	x	x	x	x	5%	x
COc1ccc(-n2nc(C(=O)NCC(=O)N3CCCC3)c3ccccc3c2=O)cc1	12µM*	3%	0%	3%	x	18%
CCCCC(=O)NC(=S)Nc1cccc(NC(=O)CC)c1	-2%	1%	-1%	-1%	-11%	-29%
COc1ccc(NC(=O)c2c(NCc3ccc(N(C)C)cc3)sc3c2CCC3)cc1	11µM*	x	x	x	x	x
Cc1cc(-c2ccccc2)nc(N/N=C/c2ccc([N+](=O)[O-])cc2)n1	-26%	-3%	1%	-8%	1%[1.84 µM]	13µM*
CCOc1ccc(CC(=O)Nc2nnc3n2CCS3)cc1	0%	x	x	x	x	x
Fc1ccc(CSc2nc3ccccc3[nH]2)cc1	4.8µM*	2.8µM*	1.4µM*	u	11µM*	u
